59 sequences from the supplement of paper PMC11417369 can be followed below.

In all, about 25,000 sequences were measured (“ln(normalized median fluorescence intensity)”: median about 7.1, highest 2% from about 10 on). The sample holds the highest values, similar sequences and a random draw of the others, so the mix is not that of the screen.

The test system of this experiment is PfSIP2 AP2 domain 1 (GST-tagged). Briefly: gcPBM binding intensity (ln(normalized median fluorescence intensity)); higher = stronger DNA binding. The gist of the method: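 GST-tagged P. falciparum DNA-binding domains, expressed in E. coli (about 25 μg on average), were applied for 1 h to an Agilent 4 × 180k array of primer-extended double-stranded 36-bp intergenic genomic probes plus negative controls. The binding buffer was 1× PBS with 1% milk, 0.2 mg/ml BSA, 0.5% salmon testes DNA and 0.03% Triton X-100. Bound protein was detected with Alexa488 anti-GST antibody and scanned at 488 nm. Binding intensity is the highest Masliner-normalised natural-log median intensity across replicate spots of either probe orientation.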
“CAAATATGTCTTATTCGTACACATATATATATATAT [XGTACX_site8817]”: the “gcPBM binding intensity (ln)” value worked out at 9.64.

Regarding “TGTACACCCAGAAATGCACACACATATATATATATA [CACACA_site8716]”, the “gcPBM binding intensity (ln)” value was found to be 9.53.

Turning to “AATAAAAAAAAAAATAATATATATGTATAAATATAT [CACACA_negctrl_site1561]”, the “gcPBM binding intensity (ln)” value turned out to be 6.83.

On to “ATATAAAATACATGGGTGCAATATATTAAACAAATA [GTGCAC_site9421]”, for which the “gcPBM binding intensity (ln)” value amounted to 10.8.

“TTCTATGCATTTATAGTGCATGTAAAATATAAGATA [GTGCAC_site9466]”: the “gcPBM binding intensity (ln)” value is 10.9.

Turning to “ACATATGAATATAATACACACTTGTATTATTAATAT [CACACA_site8546]”, the “gcPBM binding intensity (ln)” value came out at 6.85.

Regarding “ACATATAAAATATATACACACATATAAATACATTAA [CACACA_site3867]”, the “gcPBM binding intensity (ln)” value came out at 7.06.

For “TTTTGCAATAATGTTGCACACTAAATAGTCATATAT [CACACA_site7977]”, the “gcPBM binding intensity (ln)” value amounted to 7.61.

For “TTATAAAGAATTAGGAGTACAAATGCATATATAATA [XGTACX_site6580]”, the “gcPBM binding intensity (ln)” value was 7.3.

In the case of “ATATATGACTAATAAAGTACATACTTCATATAATTA [XGTACX_site6699]”, the “gcPBM binding intensity (ln)” value worked out at 7.06.

As for “GATAAATAATAATAAGGTACACATAAAATATTCCTT [XGTACX_site2963]”, the “gcPBM binding intensity (ln)” value amounted to 6.86.

“TATAAATATACAAAGGTGCATAAAAAGTTATGTTTT [GTGCAC_site9832]”: the “gcPBM binding intensity (ln)” value is 10.4.

As to “AAAAATTAACAAAAGGTGCAAACAAATAGTGGTTTT [GTGCAC_site9998]”, the “gcPBM binding intensity (ln)” value worked out at 10.8.

Turning to “TATATGTTTACTTAATGTACTTACATTTTTATAACA [XGTACX_site1100]”, the “gcPBM binding intensity (ln)” value stood at 6.91.

Consider “AAAAAAAAAAAAAAAGTGCACTGAAAATATATTGAA [GTGCAC_site9395]”, for which the “gcPBM binding intensity (ln)” value was determined as 10.9.

For the sequence “TTTGTAACTTCTTTCACACATATATATATATATATA [CACACA_site5603]”, the “gcPBM binding intensity (ln)” value is 9.76.

Take “TATATATAATTCATACATTTTAAATATATTTATTTA [CACACA_negctrl_site840]”: the “gcPBM binding intensity (ln)” value was determined as 7.01.

Regarding “AATAAATTGAAACACACACACACATATATATATATA [CACACA_site848]”, the “gcPBM binding intensity (ln)” value was 9.2.

As for ATTATTTGATTAAAGGTGCAAGGATAATAATAAAAC, the “gcPBM binding intensity (ln)” value is 10.3.

“TATATATATATATATACATGCATATTTTTTATTTTT [TGCATGCA_site464]”: the “gcPBM binding intensity (ln)” value worked out at 9.67.

Turning to “TCAAATATTCATAAATGTACATTTATTTTTCTCCTT [XGTACX_site5827]”, the “gcPBM binding intensity (ln)” value was found to be 6.74.

In the case of “TTTATTAATAAAAAGGTGCAATCAGGAAAAATTATC [GTGCAC_site9626]”, the “gcPBM binding intensity (ln)” value is 10.8.

As for TTATTTATTTATATAGTGCAATAAACACATAAATAG, the “gcPBM binding intensity (ln)” value is 8.

With CTGTACACTTAAACGGTGCAAAAAGAAAAAAAAGAA, the “gcPBM binding intensity (ln)” value amounted to 10.9.

On to CTTATAAGAATACTAGTGCACATAATTTAACGAAAA, for which the “gcPBM binding intensity (ln)” value was found to be 10.6.

Take “TTTAACTTTTATATAACACACATATTGTAATTATGT [CACACA_site6486]”: the “gcPBM binding intensity (ln)” value was determined as 7.05.

Consider “AAATATAATAATATATGTACATATATATATATATAT [XGTACX_site6980]”, for which the “gcPBM binding intensity (ln)” value stood at 9.73.

Turning to “CTATTTTATATGTGCACACATATACACCCACAAATA [CACACA_site1131]”, the “gcPBM binding intensity (ln)” value came to 9.31.

As to “TGATATTATTATAAGGTGCTTAAAAATAAAGATAAT [GTGCAC_site9539]”, the “gcPBM binding intensity (ln)” value worked out at 7.78.

For “TTATGGTGCAACATTATGCACACCGTTAAATAACTA [CACACA_site3846]”, the “gcPBM binding intensity (ln)” value was determined as 11.9.

“AAATATTTTTAGAGTGCATGTAATAAAAATATAATG [TGCATGCA_site19]”: the “gcPBM binding intensity (ln)” value was found to be 10.1.

Turning to “AAGGAAAACAATAGGTGTACCAAACGTCCTAGGAAC [XGTACX_site5732]”, the “gcPBM binding intensity (ln)” value was 6.7.

In the case of “ATAAAAAGGAGACACACACACACACGCATATTTATA [CACACA_site6551]”, the “gcPBM binding intensity (ln)” value was 7.08.

For the sequence “TGTGCGGAAATAAGTGCACACATAGATATATGTATT [CACACA_site9227]”, the “gcPBM binding intensity (ln)” value came out at 10.8.

With “TGATTATTATAATTTAGTACATAATATTTTATATAA [XGTACX_site6125]”, the “gcPBM binding intensity (ln)” value was determined as 7.07.

With “ATTATATACATATATGCACACAAAAAAATATATATT [CACACA_site8508]”, the “gcPBM binding intensity (ln)” value was 7.28.

For “ATTTTTTCATATTCTACACACGTGAACAAATGAGTC [CACACA_site5635]”, the “gcPBM binding intensity (ln)” value turned out to be 7.21.

For the sequence “TTTATAAATATTCTCACACACTTTTTATTTTAACAA [CACACA_site6454]”, the “gcPBM binding intensity (ln)” value is 6.93.

For “ACAAATACAAAAAAAGGTACACACATAATATATTTA [XGTACX_site5515]”, the “gcPBM binding intensity (ln)” value is 7.04.

Regarding “GAATAATATGGACATACACACATATACATACCTATA [CACACA_site7075]”, the “gcPBM binding intensity (ln)” value came out at 7.25.

Take “TATTTTTAGAAAATAAAGAAGGAGAATTGAAAATAT [CACACA_negctrl_site361]”: the “gcPBM binding intensity (ln)” value was 7.06.

In the case of “TGAACATATTAAAATTGTACATATGCACAATATGTA [XGTACX_site6801]”, the “gcPBM binding intensity (ln)” value was found to be 7.44.

With “TACGCACAAAAATATACACACACACCGATATATTTA [CACACA_site9213]”, the “gcPBM binding intensity (ln)” value was found to be 7.15.

On to “AAAAAAAAAAAAAAAGTGCATATATAAATATTGTAT [GTGCAC_site9459]”, for which the “gcPBM binding intensity (ln)” value came out at 9.58.

In the case of “GGAATAGTCGGGTGCATACACACCTTAAATATAATA [CACACA_site1081]”, the “gcPBM binding intensity (ln)” value is 11.4.

As for TTTTGTTATTTTTCAGTGCAATATGATAATAATATA, the “gcPBM binding intensity (ln)” value worked out at 7.72.

Turning to AAAAAAAAAAAATACGTGCACTATGATATATTATAT, the “gcPBM binding intensity (ln)” value was determined as 10.3.

In the case of TAATATAATGATGCAGTGCATATGTTAAAATGAAAA, the “gcPBM binding intensity (ln)” value is 8.72.

In the case of “AAGGAGCCTATGAACACACACATGTACATATATTAA [CACACA_site4084]”, the “gcPBM binding intensity (ln)” value turned out to be 7.03.

With “GCAAGGTCCACACTGGTGCATTAAAAATAAAATATA [GTGCAC_site9956]”, the “gcPBM binding intensity (ln)” value was 10.4.

As for “AAGAAAAATATATATATAAATAAATAAATATATATA [TGCATGCA_negctrl_site330]”, the “gcPBM binding intensity (ln)” value was determined as 6.98.

Take “TTATCTCTACAAAGTGCACACACGTAAAAACATATA [CACACA_site3957]”: the “gcPBM binding intensity (ln)” value was 10.4.

Regarding “TTTAAAAAATGTTATATTATATAATTAAAAAAAAAA [CACACA_negctrl_site1509]”, the “gcPBM binding intensity (ln)” value is 6.63.

As to “ATGATATATTTAATAGTGCACTAATTAAAATTATTA [GTGCAC_site9418]”, the “gcPBM binding intensity (ln)” value was 11.

In the case of “ACAAAAAAAAACGTGGTGCATTAATAATATTGTATA [GTGCAC_site9469]”, the “gcPBM binding intensity (ln)” value worked out at 10.3.

As to “TATTTTTTATATTTATTTATTTAAAGGAGCTTTTCT [GTGCAC_negctrl_site293]”, the “gcPBM binding intensity (ln)” value is 6.67.

Consider “GTATATGAATAATATTTTATGGTAATTTTTTTTTTT [XGTACX_negctrl_site512]”, for which the “gcPBM binding intensity (ln)” value was 6.91.

Consider “TTAACATCTTCGTTGACACACAAAAAAAAAAATAAT [CACACA_site1819]”, for which the “gcPBM binding intensity (ln)” value turned out to be 7.1.

“TATATATATATATGTGCACACATAAAGATATTATTT [CACACA_site3734]”: the “gcPBM binding intensity (ln)” value turned out to be 9.38.
